# Inconclusive results are not listed. The source made the active and inactive calls. Calls come from the whole dose curve; as a rule, active = well fitted inhibition curve with a large enough effect; inconclusive = small, poorly fitted or top-dose-only effect; inactive = flat fitted curve, though single readings scatter.
# Test: P-glycoprotein substrates identified in KB-8-5-11 adenocarcinoma cell line, qHTS therapeutic library screen (AID 1346987); note: nearly all actives have a fitted effect of over 65% in size
# Conditions: KB-8-5-11 (P-gp overexpressing) viability, CellTiter-Glo, 72 h; series mostly up to 44.5 µM; activity change, negative = cytotoxicity: at the top concentration
# In short: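 P-gp-mediated resistance screen: KB-8-5-11 cells treated 72 h with compounds in dose-response. CellTiter-Glo viability.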
# % is set by controls: 0 for no effect and ±100 for the full control effect; potency is the fitted concentration of half-maximal effect.
Compound,"activity change, negative = cytotoxicity",Potency,outcome
C/C=C/c1ccc2c(c1)[C@@H](C)[C@H](c1ccc(O)cc1)O2,5.01% (inactive),–,–
CC1(C)CC(NC(=O)C(=O)Nc2ccc(Br)cc2)CC(C)(C)N1,4.11% (inactive),–,–
CC(C)C(CO)Nc1nc(Nc2cc(N)cc(Cl)c2)c2ncn(C(C)C)c2n1 (centres undefined),–,7.31 µM (active),–
CC1(C)CCCC2(C)C(C(=O)O)=CCC12 (centres undefined),-2.8% (inactive),–,–
CC1(C)CC(=O)C2=C(C1)NC(=S)NC2c1cccc(O)c1 (centres undefined),–,5.8 µM (active),–
O=C(O)c1cc2cccc([N+](=O)[O-])c2[nH]1,–,–,inactive
N#C[C@@H]1C[C@H](F)CN1C(=O)CNC1[C@H]2CN(C(=O)c3ccc(F)cc3)C[C@@H]12 (some centres undefined),8.85% (inactive),–,–
CC(C)c1cc(C(=O)N2CC[C@@H](NC(=O)C3CC3)C2)n[nH]1,-0.389% (inactive),–,–
CN[C@H](C(=O)N[C@H](C(=O)N(C)[C@H](/C=C(\C)C(=O)O)C(C)C)C(C)(C)C)C(C)(C)c1ccccc1,–,0.0184 µM (active),–
Cc1cccc(C)c1-n1c(=O)c2cnc(Nc3ccc(N4CCN(C)CC4)cc3)nc2n2c3ccccc3nc12,–,0.92 µM (active),–
CC(=O)OC1C[C@]2(C)C(O)CC(C)=C[C@H](OC(=O)c3ccc(O)cc3)C2[C@]1(O)C(C)C (some centres undefined),5.63% [at 17.3 µM] (inactive),–,–
C[C@H]1Oc2cc(cnc2N)-c2c(nn(C)c2C#N)CN(C)C(=O)c2ccc(F)cc21,-54% (inactive),–,–
CC(=O)OC1C(c2ccccc2)CCC(c2ccccc2)C1OC(C)=O (centres undefined),-3.87% (inactive),–,–
CC1(C)CC[C@]2(C(=O)O)CC[C@]3(C)C(=CCC4[C@@]5(C)CC[C@H](O[C@@H]6O[C@H](CO)[C@@H](O)[C@H](O)[C@H]6O[C@@H]6O[C@H](CO)[C@@H](O)[C@H](O)[C@H]6O)[C@@](C)(CO)C5CC[C@]43C)[C@@H]2C1 (some centres undefined),–,–,inactive [at 17.3 µM]
CC[C@]1(O)CC2CN(CCc3c([nH]c4ccccc34)[C@@](C(=O)OC)(c3cc4c(cc3OC)N(C)[C@H]3[C@@](O)(C(=O)OC)[C@H](OC(C)=O)[C@]5(CC)C=CCN6CC[C@]43[C@@H]65)C2)C1 (some centres undefined),–,1.03 µM (active),–
C[C@@H]1COCCN1c1cc(C2(S(C)(=O)=O)CC2)nc(-c2cccc3[nH]ccc23)n1,–,1.46 µM (active),–
Cc1cccc2c1NC(=O)C2(c1ccc(O)cc1)c1ccc(O)cc1,-21.4% (inactive),–,–
CO[C@H]1/C=C/C=C/C=C/C[C@H](OC(=O)[C@@H](C)NC(=O)C2CCCCC2)[C@H](C)[C@@H](O)/C(C)=C/CCc2cc(O)cc(c2)NC(=O)C1,-19.1% [at 17.3 µM] (inactive),–,–
O=C(Nc1ccc(Cl)cc1F)c1ccccc1O,–,7.31 µM (active),–
C=C[C@H]1C(O[C@@H]2O[C@H](CO)[C@@H](O)[C@H](O)[C@H]2O)OC=C2C(=O)N3CCc4c([nH]c5ccccc45)[C@H]3C[C@H]21 (some centres undefined),–,–,inactive [at 17.3 µM]
CC(Cc1cc2c(c(C(N)=O)c1)N(CCCO)CC2)NCCOc1ccccc1OCC(F)(F)F (centres undefined),–,–,inactive
OC[C@H]1O[C@@H](OCCc2ccc(O)cc2)[C@H](O[C@@H]2OC[C@](O)(CO)[C@H]2O)[C@@H](O)[C@@H]1O,–,–,inactive [at 17.3 µM]
COc1cc(O)c2c(c1)C1=C[C@H](O)[C@@H](O)C[C@]1(C)OC2=O,1.47% (inactive),–,–
NCc1ccc(Nc2ncc(F)c(Nc3ccccc3)n2)cc1,–,5.8 µM (active),–

# From PubChem BioAssay (NCATS)
